Bioassay records: PubChem, National Center for Advancing Translational Sciences (NCATS)
VDR inhibitor: vitamin D3 receptor (human) inhibition; Potency, µM, usual class: inhibitors; VDR-SRC2-3 peptide fluorescence polarization, 2 h; 400,000 compounds, 0.93% hits; AID 504847
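The screen uses fluorescence polarization to detect compounds that interfere with recruitment of the SRC2-3 coactivator peptide to VDR; plates are read after 2 h at room temperature.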
PLK1 PBD inh: inhibitors of human PLK1 polo-box domain binding. Potency, µM, actives largely listed as inhibitors. P53350. Plk1 PBD binding of FITC phosphopeptide, fluorescence polarization. 360,000 compounds, 2.8% hits; further: series mostly up to about 57 µM; nearly all actives have a fitted effect of over 65% in size
Target sequence (P53350 whole entry, looked up, the tested form may be a part): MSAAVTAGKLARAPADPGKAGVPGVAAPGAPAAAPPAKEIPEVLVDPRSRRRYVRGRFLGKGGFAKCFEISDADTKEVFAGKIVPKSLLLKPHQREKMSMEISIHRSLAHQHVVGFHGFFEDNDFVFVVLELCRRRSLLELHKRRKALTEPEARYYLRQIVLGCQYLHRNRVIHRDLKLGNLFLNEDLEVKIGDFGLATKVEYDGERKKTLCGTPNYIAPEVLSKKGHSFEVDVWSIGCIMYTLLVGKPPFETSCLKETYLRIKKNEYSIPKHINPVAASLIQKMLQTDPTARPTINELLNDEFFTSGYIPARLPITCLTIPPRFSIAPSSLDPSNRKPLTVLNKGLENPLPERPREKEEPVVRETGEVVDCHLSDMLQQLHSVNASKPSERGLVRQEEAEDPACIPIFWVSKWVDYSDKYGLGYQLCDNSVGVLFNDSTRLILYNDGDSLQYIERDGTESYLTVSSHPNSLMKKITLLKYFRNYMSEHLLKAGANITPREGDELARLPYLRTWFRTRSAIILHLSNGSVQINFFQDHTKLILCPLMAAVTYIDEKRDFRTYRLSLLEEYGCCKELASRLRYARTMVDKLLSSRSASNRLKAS
BRCA1 expr up: BRCA1 expression activation; MCF7-BRCA1-FFLuc reporter, luminescence, 48 h; response scale: scaled: vehicle 0%, 10 µM genistein 100%; Potency, µM (top dose mostly 46.1 µM), usual class: activators; 380,000 compounds, 1.1% hits; AID 624202; further: nearly all actives have a fitted effect of over 80% in size
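Luminescence from a BRCA1-driven firefly luciferase in MCF7 cells was the read-out, taken 15 min after substrate addition following 48 h compound exposure at 37 °C. Data were normalized to a 10 microM genistein control and DMSO vehicle.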
Tb PFK inh: T. brucei PFK enzyme inhibition | T. brucei PFK, ADP-Glo luminescence | Potency, µM (doses to about 57.5 µM), most hits filed as inhibitors | 330,000 compounds, 0.17% hits | AID 485367; further: nearly all actives have a fitted effect of over 60% in size
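In TEA buffer at pH 8.0 with 5 mM MgCl2, enzyme (1.25 nM) converted F6P (0.5 mM) and ATP (0.1 mM) for 45 min at room temperature. ADP product was read by luciferase luminescence.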
Large screens that a line does not name were inactive; ! = a repeat was not active. A selection: hits, their analogues and other compounds. The true share with any hit is near 3.9%. The call rests on the fitted dose curve; in most records, active means well fitted curve in the direction sought with a large enough effect; inconclusive means small, poorly fitted or top-dose-only effect, or another doubt; inactive means no such curve, though single readings can be large; an effect the other way counts as inactive or inconclusive.

COc1c2ccoc2nc2c(OC)cccc12	BRCA1 expr up 25µM
COc1cccc(C(=O)NC(c2ccccc2)C2CCCC2)c1 (stereo not given)	PLK1 PBD inh 11µM
O=C(c1cc(COc2cccc(C(F)(F)F)c2)on1)N1C[C@H]2CC[C@H]1C2	BRCA1 expr up 12.6µM
S=c1[nH]nc(C2CCCCC2)n1/N=C/c1cccc(Br)c1	none
CCOC(=O)c1cnc(SC2CCc3ccccc3C2=O)nc1N (stereo not given)	PLK1 PBD inh 27µM
Cc1ccc2ccc3cc(C(=O)N4CCN(c5ccccc5)CC4)nc3c2[nH]1	none (no result: PLK1 PBD inh, Tb PFK inh)
CSc1ccccc1C(=O)Nc1nc2ccccc2c(=O)[nH]1	BRCA1 expr up 11.2µM
COc1ccc(/C=N/Nc2nncn2N)cc1Br	VDR inhibitor 22.4µM
CCOc1ccc(NC(=O)Nc2cc(C)ccc2F)cc1	BRCA1 expr up 2.5µM
CCOC(=O)C1C2C=CC3(CN(Cc4cccs4)C(=O)C13)O2 (stereo not given)	PLK1 PBD inh 16.8µM
Cc1ccc(CNC(=O)/C=C/c2ccc(Br)o2)cc1	none
COc1ccc(C2C(C(N)=O)=C(C)Nc3nc(CCCO)nn32)c(OC)c1 (stereo not given)	none (no result: PLK1 PBD inh, BRCA1 expr up, Tb PFK inh)
Cc1cc(OC(C)C(=O)NCc2ccncc2)c2c(C)c(C)c(=O)oc2c1 (stereo not given)	VDR inhibitor inconclusive, PLK1 PBD inh 11.9µM
CCOC(=O)COc1ccc(C)cc1C(=O)c1ccn2nc(-c3ccc(C)cc3)cc2n1	none (no result: PLK1 PBD inh, Tb PFK inh)
CCCC[C@@]1(C2CCCC2)Cc2cc(OCC(=O)O)c(Cl)c(Cl)c2C1=O	VDR inhibitor 50µM!
Nc1ccc2nc(CCc3ccccc3)[nH]c2c1	BRCA1 expr up inconclusive
Clc1ccc(OCCN2CCCCC2)cc1Cl	none
Cc1ccccc1OCC(=O)N/N=C/c1ccncc1	none
CC(C)N1C(=O)C(=O)N(CC(=O)N2c3ccccc3CC2C)C1=O (stereo not given)	none (no result: VDR inhibitor, Tb PFK inh)
CSc1cc(-c2ccccc2)n(Cc2ccc(Cl)cc2Cl)c(=O)c1C#N	PLK1 PBD inh 3.4µM
Cc1ccc2c(c1)COc1c3ccc(C(=O)N4CCOCC4)cc3nn1-2	VDR inhibitor inconclusive, BRCA1 expr up 4.47µM
COc1ccccc1CNc1ccc(-c2nc(-c3cccnc3)no2)cc1[N+](=O)[O-]	none (no result: PLK1 PBD inh, Tb PFK inh)
CCOC(=O)C1CCC(CN(Cc2ccc(OC)cc2)S(=O)(=O)c2ccc(F)c(C(=O)Nc3ccc(C)c(C)c3)c2)CC1 (stereo not given)	none (no result: PLK1 PBD inh, BRCA1 expr up, Tb PFK inh)
COc1ccc(Cn2c(CO)cnc2SCC(=O)NCc2ccco2)cc1	none (no result: PLK1 PBD inh, Tb PFK inh)
O=C(O)C1=CC[C@@H](c2ccc(Cl)cc2)N(S(=O)(=O)c2ccc(Cl)cc2)[C@H]1c1cccc(Cl)c1	PLK1 PBD inh 29.9µM
COc1cccc(C2C(C(=O)OC(C)C)=C(C)N=c3s/c(=C\c4ccc(C(=O)O)cc4)c(=O)n32)c1 (stereo not given)	VDR inhibitor 89µM, PLK1 PBD inh inconclusive
O=S(=O)(Nc1nc2ccccc2nc1N1CCc2ccccc2C1)c1ccc(Br)cc1	PLK1 PBD inh inconclusive
C[C@H](CO)N1C[C@H](C)[C@@H](CN(C)C(=O)CCC(F)(F)F)OCc2cnnn2CCCC1=O	none (no result: VDR inhibitor, Tb PFK inh)
COc1ccc(-c2cc(C)nc3c(-c4ccc(OC)c(OC)c4)c(C)nn23)cc1	none (no result: PLK1 PBD inh, BRCA1 expr up, Tb PFK inh)
COc1ccc(C(=O)Nc2cccc(-c3cnc4ccccc4n3)c2)cc1	BRCA1 expr up 4µM
CCOc1ccc(NC(=O)Cn2nnc(C(=O)NCc3ccco3)c2N)cc1	none
COc1ccc(CN2C(=O)C(CC(=O)NCCCN(C)C)CC(C(=O)N(C)C)=C2C)cc1 (stereo not given)	none (no result: VDR inhibitor, Tb PFK inh)
O=C(Oc1c(Br)cc([N+](=O)[O-])cc1Br)c1cccnc1	PLK1 PBD inh 18.9µM
COC(=O)CCC(=O)OC1(C)C(=O)C2=COC(c3ccc(OC)cc3)=CC2=C(Br)C1=O (stereo not given)	VDR inhibitor inconclusive, PLK1 PBD inh 11.9µM
CC1C=C[C@@H]2[C@H](C1)C(=O)N(Cc1ccccc1)[C@H]2c1ccccc1Br (stereo not given in full)	VDR inhibitor 45µM (no result: PLK1 PBD inh, BRCA1 expr up, Tb PFK inh)
O=C1C=C(O)CC2(CCCCC2)C1	none (no result: VDR inhibitor, Tb PFK inh)
CC(Oc1ccc(F)cc1)C(=O)Nc1cccc(-c2nn[nH]n2)c1 (stereo not given)	VDR inhibitor inconclusive, PLK1 PBD inh 21.2µM
CN(C)CCN(C(=O)c1cccs1)c1nc2cc3c(cc2s1)OCCO3	BRCA1 expr up 11µM
CSCC[C@H](NC(=O)[C@H](CCC(N)=O)NC(=O)[C@H](CCCCN)NC(=O)[C@H](CCCNC(=N)N)NC(=O)[C@H](Cc1ccc(O)cc1)NC(=O)[C@H](CCCNC(=N)N)NC(=O)[C@H](CO)NC(=O)[C@H](Cc1ccc(O)cc1)NC(=O)[C@H](CO)NC(=O)[C@H](CC(=O)O)NC(=O)[C@@H](NC(=O)[C@@H](N)Cc1ccccc1)[C@@H](C)O)C(=O)N[C@@H](C)C(=O)N[C@H](C(=O)N[C@@H](CCCCN)C(=O)N[C@@H](CCCCN)C(=O)N[C@@H](Cc1ccc(O)cc1)C(=O)N[C@@H](CC(C)C)C(=O)N[C@@H](C)C(=O)N[C@@H](C)C(=O)N[C@H](C(=O)N[C@@H](CC(C)C)C(=O)NCC(=O)N[C@@H](CCCCN)C(=O)N[C@@H](CCCNC(=N)N)C(=O)N[C@@H](Cc1ccc(O)cc1)C(=O)N[C@@H](CCCCN)C(=O)N[C@@H](CCC(N)=O)C(=O)N[C@@H](CCCNC(=N)N)C(=O)N[C@H](C(=O)N[C@@H](CCCCN)C(=O)N[C@@H](CC(N)=O)C(=O)N[C@@H](CCCCN)C(N)=O)C(C)C)C(C)C)C(C)C	none (no result: PLK1 PBD inh, BRCA1 expr up, Tb PFK inh)
O=C(COC(=O)c1cccc(S(=O)(=O)N2CCOCC2)c1)NC1CCCCC1	none (no result: VDR inhibitor, Tb PFK inh)
Cc1ccc(C2C(C#N)=C(N)Oc3n[nH]c(-c4ccccc4)c32)o1 (stereo not given)	VDR inhibitor 25µM, PLK1 PBD inh 3.4µM
CC(C)N(C)CCOC(=O)c1ccccc1Cl	none
O=C(C[n+]1c2ccccc2cc2ccccc21)c1ccc(F)cc1	none (no result: VDR inhibitor, PLK1 PBD inh, Tb PFK inh)
COc1ccc(-c2cnc(C(O)c3ccc(OC)c(F)c3)[nH]2)cc1 (stereo not given)	none (no result: VDR inhibitor, Tb PFK inh)
Cc1ccc(CC(=O)NCc2nc(-c3cccc(C)c3)no2)cc1	none (no result: PLK1 PBD inh, BRCA1 expr up, Tb PFK inh)
CCCCOC(=O)c1ccc(Nc2ncnc3nc[nH]c23)cc1	VDR inhibitor inconclusive, BRCA1 expr up 10µM
COc1c2occc2c(OC)c2c(=O)cc(C)oc12	none
O=C(c1ccccc1)C(CN1CCCCC1)c1ccccc1 (stereo not given)	VDR inhibitor 25µM, PLK1 PBD inh inconclusive (no result: Tb PFK inh)
CCN1CCN(C(=O)/C=C/c2ccc(C(C)C)cc2)CC1	none (no result: Tb PFK inh)
CCOC(=O)C1=C(C)N=c2sc(=Cc3ccc(OCC(=O)O)cc3)c(=O)n2C1c1ccc(Cl)cc1 (stereo not given)	none (no result: VDR inhibitor, Tb PFK inh)
N#C/C(=C/c1ccc(N2CCCCCC2)o1)c1ccc(F)cc1	VDR inhibitor inconclusive, PLK1 PBD inh inconclusive (no result: Tb PFK inh)
CCc1cc2c(cc3c(=O)n(CCCC(=O)NCc4ccccc4Cl)nc(CC)n32)s1	none (no result: PLK1 PBD inh, BRCA1 expr up, Tb PFK inh)
O=C(O)c1cccc(COc2ccc(CO)cc2Cl)c1	none
CSCc1cc(C(=O)NCCN2CCOCC2)c(N)s1	none (no result: VDR inhibitor, BRCA1 expr up, Tb PFK inh)
COc1ccc(-c2cnc3c(c2)CCC3(C#N)C#N)cc1	VDR inhibitor 79.4µM
CCCCn1c(=S)[nH]c2ccc(N3CCOCC3)cc2c1=O	none (no result: VDR inhibitor, PLK1 PBD inh, BRCA1 expr up)
CCCCN(C(=O)CCC(=O)O)C1CC(=O)N(c2ccc(OCCC)cc2)C1=O (stereo not given)	none
Cc1ccc(C2=Nc3ccccc3N(C(=O)c3ccccc3)C(C)C2)cc1 (stereo not given)	PLK1 PBD inh 29.9µM
COc1cccc(NC(=O)C2CCN(S(=O)(=O)c3ccc4c(c3)CC(C)N4C(C)=O)CC2)c1 (stereo not given)	none
CCOC(=O)c1scc(-c2ccccc2)c1S(=O)(=O)Nc1ccc(N(C)C)cc1	VDR inhibitor 20µM (no result: PLK1 PBD inh, BRCA1 expr up, Tb PFK inh)
COCCN1C(=O)c2[nH]nc(-c3ccccc3O)c2C1c1ccc(OCc2ccccc2)c(OC)c1 (stereo not given)	none (no result: PLK1 PBD inh, Tb PFK inh)
COc1ccccc1-c1cc(Nc2ccn[nH]2)ncn1	VDR inhibitor 45µM (no result: PLK1 PBD inh, BRCA1 expr up, Tb PFK inh)
COc1cc(Cl)c(C)cc1N1C(=O)CN(Cc2ccccc2)C1=S	PLK1 PBD inh 24µM
C#CCN(C[C@@H]1[C@@H](OC(=O)NC2CC2)[C@@H](OC(=O)NC2CC2)CN(C(=O)OC(C)C)N1C(=O)OC(C)C)S(=O)(=O)c1ccc(C)cc1	PLK1 PBD inh 21.2µM (no result: VDR inhibitor, Tb PFK inh)
C/C(=N\Nc1nnc2c3ccccc3n(C)c2n1)c1ccc(C)o1	none
CCOC(=O)C1=C(C)NC(=S)NC1c1ccc(-c2cccc(Cl)c2C)o1 (stereo not given)	VDR inhibitor 79.4µM, PLK1 PBD inh inconclusive
C/C(=N/NC(=O)c1ccccn1)c1ccc(O)cc1	BRCA1 expr up inconclusive
